From PubChem BioAssay
Hits are enriched below; roughly 19% of the tested compounds scored in any of these assays.
TDP1 cell noCPT = qHTS for Inhibitors of human tyrosyl-DNA phosphodiesterase 1 (TDP1): qHTS in cells in absence of CPT; DT40 Tdp1-/- hTDP1 cells, no CPT, ATP luminescence, 48 h; Potency, µM (series often up to 46.2 µM), for the others: top-dose activity change, negative = growth inhibition, most hits filed as inhibitors; hit rate 15% among 420,000; AID 686978, 2013; note: potency is the fitted concentration of half-maximal effect; nearly all actives have a fitted effect of over 55% in size
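No-CPT arm: Tdp1-/-;hTDP1 DT40 cells (400/well) plus compounds, incubated ≥48 hr at 37 °C. Readout CellTiter-Glo luminescence.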
ELG1 repair inh = blocks ELG1-dependent DNA repair in HEK293T cells; hit rate 2.3% among 330,000; HEK293T ELG1-luciferase reporter, luminescence, 16 h; DNA damage induced by 5-fluorouridine; Potency, µM (series often up to 46.1 µM), for inactives: top-dose activity change, negative = inhibition, hits mostly inhibitors; AID 504467; note: potency is the fitted concentration of half-maximal effect; nearly all actives have a fitted effect of over 55% in size
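Cells (2,000 per well) received 5-fluorouridine plus test compound or DMSO and were incubated 16 hr at 37 °C, 5% CO2. Luciferase activity was read by luminescence 30 min after ONE-Glo addition; signal suppression marked inhibition of damage-induced ELG1 function.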
TDP1 inh = TDP1 (human) enzyme inhibition; recombinant TDP1, AlphaScreen DNA substrate cleavage; hit rate 0.28% among 350,000; Potency, µM (series often up to 130 µM), inactives show top-dose activity change, negative = inhibition, actives largely listed as inhibitors; AID 485290; note: potency is the fitted concentration of half-maximal effect; nearly all actives have a fitted effect of over 40% in size
Target sequence (Q9NUW8 whole entry, looked up): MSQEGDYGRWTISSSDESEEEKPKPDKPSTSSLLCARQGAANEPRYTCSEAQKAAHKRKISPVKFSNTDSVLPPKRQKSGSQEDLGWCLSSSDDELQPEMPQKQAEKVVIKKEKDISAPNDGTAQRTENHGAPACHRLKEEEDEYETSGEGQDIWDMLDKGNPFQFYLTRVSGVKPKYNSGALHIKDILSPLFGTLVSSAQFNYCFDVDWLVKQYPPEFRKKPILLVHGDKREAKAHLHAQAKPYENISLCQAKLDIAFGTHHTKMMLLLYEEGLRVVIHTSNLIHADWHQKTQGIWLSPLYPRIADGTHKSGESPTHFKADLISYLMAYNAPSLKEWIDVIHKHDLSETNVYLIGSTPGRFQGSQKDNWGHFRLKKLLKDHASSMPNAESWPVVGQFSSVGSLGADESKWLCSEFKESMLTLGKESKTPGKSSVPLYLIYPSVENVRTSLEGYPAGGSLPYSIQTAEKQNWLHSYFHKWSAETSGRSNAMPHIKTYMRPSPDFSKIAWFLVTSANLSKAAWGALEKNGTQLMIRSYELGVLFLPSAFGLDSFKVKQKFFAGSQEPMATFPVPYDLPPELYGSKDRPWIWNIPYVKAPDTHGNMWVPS
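Signal: AlphaScreen proximity between streptavidin donor and anti-FITC acceptor beads on intact substrate. Reaction: Tdp1 1 nM, substrate 15 nM final, 5 min RT after 15 min compound preincubation.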
DT40 TDP1 CPT = DT40-hTDP1 cell growth loss with CPT; chicken DT40 Tdp1-/-;hTDP1 cells + 20 nM CPT, ATP luminescence, 48 h; Potency, µM (top dose mostly 46.2 µM), for the others: top-dose activity change, negative = growth inhibition, most hits filed as inhibitors; hit rate 12% among 420,000; note: potency is the fitted concentration of half-maximal effect; nearly all actives have a fitted effect of over 55% in size
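Chicken DT40 Tdp1-/- cells complemented with human TDP1, 400 cells/well, exposed to compounds plus 20 nM camptothecin for at least 48 h at 37 C; viability read as ATP content by CellTiter-Glo luminescence.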
IL1B secr inh = inhibitors of inflammasome signaling (IL-1 beta secretion) | THP-1 LPS/ATP IL-1B secretion, AlphaLISA, 16 h; hits give low values | activity change, % at 57.5 µM | hit rate 4.7% among 360,000 | AID 743279; in the data active = activity change below about -50%; inconclusive = mostly about -30% to -49%
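Secreted IL-1B measured by AlphaLISA bead assay after 16 h compound exposure of THP-1 cells; compounds (final up to 57.5 uM) added 1 h before LPS (250 ng/mL) and ATP (1.25 mM) stimulation; lower signal means less secretion.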
Giardia killer = Giardia lamblia killing; activity change, % at 7.66 µM, hits read low; hit rate 0.15% among 340,000; Giardia lamblia trophozoite viability; in the data active = activity change below about -80%; inconclusive = between about -30% and that limit;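 note: parasites exposed to compound for two days anaerobically before the ATP read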
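ATP-content bioluminescence gauges trophozoite survival. Cells (100/well) receive compound and incubate anaerobically for 48 hrs at 37 deg C; detection reagent follows for 15-30 min at room temperature.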
* marks the source's active call; other numbers are inactive results; ? = inconclusive; · = no result given; [ ] = remark or other dose. Unless noted, calls come from the whole dose curve; as a rule, active = well fitted curve in the direction sought with a large enough effect; inconclusive = small, poorly fitted or top-dose-only effect, or another doubt; inactive = no such curve, though single readings can be large; an effect the other way counts as inactive or inconclusive. % is set by controls: 0 for no effect and ±100 for the full control effect.

SMILES	TDP1 cell noCPT	ELG1 repair inh	TDP1 inh	DT40 TDP1 CPT	IL1B secr inh	Giardia killer
CCN(CC)CCn1c2c(c(SCC(=O)Nc3nc(C)cs3)nc1=O)CCC2	7%	0%	-6%[0.505 µM]	6%	-69*	-3
CCOC(=O)c1ccc(N2C(=O)c3n[nH]c(-c4cccs4)c3C2c2cccc(OC)c2)cc1 (stereo not given)	10µM*	·	5%	26µM*	·	·
CCN(CC)S(=O)(=O)c1ccc(NC2CCN(Cc3ccccc3)CC2)nc1	?	-21%	0%	?	-6	-11
Cn1cc(CNC(=O)CC2C(=O)NCCN2CC(C)(C)C)cn1 (stereo not given)	4%	11%	3%	24%	-17	-3
O=C(Cn1ccc2cc(S(=O)(=O)N3CCCCCC3)ccc21)NCc1ccccc1Cl	?	·	11%	?	·	·
CCC(C)N(C(=O)COC(=O)COc1c(C)cc(C)cc1C)C1CCS(=O)(=O)C1 (stereo not given)	17%	8%	·	12%	15	-4
COc1ccc2c(c1)C(=O)C(=O)N2CC1COc2ccccc2O1 (stereo not given)	0.58µM*	0%	·	1µM*	-11	-13
Cc1ccc2oc(C(=O)N(Cc3ccccc3)C3CCS(=O)(=O)C3)c(C)c2c1 (stereo not given)	-28%	-17%	2%	?	11	-1
CC(=O)NC(CC(=O)NCCN1C(=O)S/C(=C\c2ccccc2)C1=O)c1ccccc1 (stereo not given)	?	-19%	0%	21µM*	-21	-10
O=C(NCc1ccco1)c1ccc2c(c1)N(Cc1ccc(Cl)cc1)C(=O)c1ccccc1S2=O (stereo not given)	18µM*	·	6%	?	·	·
CCCCNC(=O)C1(C)CCCCN1Cc1ccc(-c2ccccc2)cc1 (stereo not given)	8.2µM*	·	·	13µM*	16	·
CCCn1cnc2c(Sc3c([N+](=O)[O-])ncn3C)nc(N)nc21	?	·	·	-26%	-54*	10
CCOC(=O)N1CCN(S(=O)(=O)c2ccc(C(=O)NNc3nc4c(C)cccc4s3)cc2)CC1	16µM*	?	11%	16µM*	86	11
c1cncc(-c2nc(NCCN3CCOCC3)c3ccccc3n2)c1	?	·	-1%[56.1 µM]	-7%	·	·
CC(C)N(Cc1ccccc1)C(=O)CCS(=O)(=O)c1cc2c(cc1Cl)NC(=O)CO2	·	·	6%	·	·	·
Cc1cnc(CNc2ccnc(-c3cccc(C#N)c3)n2)cn1	7%	·	·	8%	·	·
N#C/C(=C\c1ccco1)c1nc2ccccc2s1	-27%	?	3%	9%	-21	-23
COc1cccc(/C=C2/Sc3ccc(C(=O)NCCN4CCCCCC4)cc3NC2=O)c1	?	?	3%	?	-27	-16
CC1CCCN(c2ccc(C(=O)Nc3cccnc3)cc2[N+](=O)[O-])C1 (stereo not given)	?	15µM*	8%	16µM*	?	-8
CSc1ccccc1NC(=O)COc1ccccc1Cl	-22%	?	-8%	4%	19	-17
COc1ccccc1-c1noc(CCC(=O)Nc2ccccc2Cl)n1	-3%	-13%	0%	-10%	0	-3
O=S(=O)(c1ccc(NC(=S)N2CCN(c3ccccc3F)CC2)cc1)N1CCOCC1	18µM*	23µM*	0%	?	?	11
O=S(=O)(/N=C(\Sc1ccc(Cl)cc1)c1ccccc1)c1ccccc1	21µM*	-26%	7%	12µM*	-113*	-12
C=CCN(c1ccccc1)S(=O)(=O)c1cccc(C(=O)NC2CCN(Cc3ccccc3)CC2)c1	18µM*	-29%	-16%[0.505 µM]	13µM*	-54*	-19
CCN(CC)S(=O)(=O)c1ccc(Cl)c(C(=O)NC2CCN(Cc3ccccc3)CC2)c1	13µM*	?	·	16µM*	-9	-24
